# In PubChem BioAssay (NCATS):
# “And” between values parts separate entries of the source, which are not always exact repeats. Equal entries are not always repeated. Inconclusive results are not listed. Entries that show only a call come without a potency. Values without a mark were called inactive. The source made the active and inactive calls. Calls come from the whole dose curve; as a rule, active = well fitted curve in the direction sought with a large enough effect; inconclusive = small, poorly fitted or top-dose-only effect, or another doubt; inactive = no such curve, though single readings can be large; an effect the other way counts as inactive or inconclusive.
# Experiments:
# CRL-7250 = normal cell line; test: Cytotoxic Profiling of Annotated Libraries Using Quantitative High-Throughput Screening (AID 1296008); settings: Five cell lines viability, CellTiter-Glo ATP luminescence, 48-72 h; max response: stronger effect = lower value; note: nearly all actives have a fitted effect of over 60% in size; note: potency is the fitted concentration of half-maximal effect
# How it was run: (§1)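 Cytotoxicity was measured as CellTiter-Glo ATP luminescence, read after 10 min at room temperature. Compound treatment of the cells lasted 48 or 72 hr at 37 degrees Celsius in a qHTS format.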
# HEK293 = test: as above; settings: Five cell lines viability, CellTiter-Glo ATP luminescence, 48-72 h; max response: stronger effect = lower value
# How it was run: as §1
# HaCat [1] = test: as above; settings: Five cell lines viability, CellTiter-Glo ATP luminescence, 48-72 h; max response: stronger effect = lower value
# How it was run: as §1
# KB-3-1 = test: as above; settings: Five cell lines viability, CellTiter-Glo ATP luminescence, 48-72 h; max response: stronger effect = lower value
# How it was run: as §1
# NIH3T3 [2] = test: as above; settings: Five cell lines viability, CellTiter-Glo ATP luminescence, 48-72 h; max response: stronger effect = lower value
# How it was run: as §1
# HACAT [3] = test: qHTS assay to identify novel small-molecules to repurpose for Merkel cell carcinoma treatment (AID 1296009); settings: MCC and control cell lines, CellTiter-Glo viability, 72 h; at 44.8 µM (top of the series) unless noted; note: nearly all actives have a fitted effect of over 60% in size
# How it was run: (§2)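 Cell viability measured by CellTiter-Glo following 72 hr compound treatment at 37 degree celsius, with NPC and MIPE libraries tested in 8- and 11-point concentration series.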
# MCC-13 = test: as above; settings: MCC and control cell lines, CellTiter-Glo viability, 72 h; series mostly up to 46 µM
# How it was run: as §2
# MCC-26 = test: as above; settings: MCC and control cell lines, CellTiter-Glo viability, 72 h; series mostly up to 46 µM
# How it was run: as §2
# MKL-1 = test: as above; settings: MCC and control cell lines, CellTiter-Glo viability, 72 h; series mostly up to 46 µM
# How it was run: as §2
# MKL-2 = test: as above; settings: MCC and control cell lines, CellTiter-Glo viability, 72 h; series mostly up to 46 µM
# How it was run: as §2
# UISO = test: as above; settings: MCC and control cell lines, CellTiter-Glo viability, 72 h; series mostly up to 46 µM
# How it was run: as §2
# WaGa = test: as above; settings: MCC and control cell lines, CellTiter-Glo viability, 72 h; series mostly up to 46 µM
# How it was run: as §2
# C33A = test: Primary qHTS to identify gynecologic anti-cancer compounds using libraries of approved drugs and bioactive compounds (AID 1345084); settings: Gynecologic cancer cell panel viability, ATPlite luminescence, 48 h; series mostly up to 57.5 µM; note: nearly all actives have a fitted effect of over 55% in size; note: potency is the fitted concentration of half-maximal effect
# How it was run: (§3)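 Cells, 1,000 per well, were allowed to settle for 16 h at 37 C before compound addition. Five concentrations were tested for 48 h, and viability was read by ATPlite luminescence after 15 min at room temperature.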
# CAOV3 = test: as above; settings: Gynecologic cancer cell panel viability, ATPlite luminescence, 48 h; series mostly up to 57.5 µM
# How it was run: as §3
# TAB109 = test: qHTS profiling for inhibitors of Plasmodium falciparum proliferation (AID 504749); note: nearly all actives have a fitted effect of over 60% in size; settings: P. falciparum in erythrocytes, SYBR Green DNA, 72 h; series mostly up to 28.7 µM
# How it was run: (§4)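 In a 72 h erythrocytic culture (37 C, humidified, 5% CO2) at 2.5% hematocrit and 0.3% starting parasitemia, compounds were tested; SYBR Green I in detergent lysis buffer stained parasite DNA overnight.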
# TAB113 = test: as above; settings: P. falciparum in erythrocytes, SYBR Green DNA, 72 h; series mostly up to 28.7 µM
# How it was run: as §4
# TAB165 = test: as above; settings: P. falciparum in erythrocytes, SYBR Green DNA, 72 h; series mostly up to 28.7 µM
# How it was run: as §4
# W2 = test: as above; settings: P. falciparum in erythrocytes, SYBR Green DNA, 72 h; series mostly up to 28.7 µM
# How it was run: as §4
# HEK293T = test: qHTS assay to identify novel small-molecules to repurpose for Merkel cell carcinoma treatment (AID 1296009); settings: MCC and control cell lines, CellTiter-Glo viability, 72 h; at 44.8 µM (top of the series); note: nearly all actives have a fitted effect of over 60% in size
# How it was run: as §2
# NIH3T3 [4] = test: as above; settings: MCC and control cell lines, CellTiter-Glo viability, 72 h; at 44.8 µM (top of the series) unless noted
# How it was run: as §2
smiles,measurement,setting,value
COc1cc(NC(=O)c2ccc(-c3ccc(Cl)cc3)o2)cc(OC)c1,outcome,CRL-7250,inactive
same,max response,HEK293,2.11%
same,outcome,HaCat [1],inactive
same,max response,KB-3-1,5.65%
same,max response,NIH3T3 [2],1.05%
same,outcome,HACAT [3],inactive
same,Potency,MCC-13,inactive
same,Potency,MCC-26,inactive
same,Potency,MKL-1,inactive
same,Potency,MKL-2,inactive
same,Potency,UISO,inactive
same,Potency,WaGa,inactive
O=C(Nc1c(Cl)cncc1Cl)c1ccc(OC(F)F)c(OCC2CC2)c1,max response,CRL-7250,-6.52%
same,max response,HEK293,0.493%
same,outcome,HaCat [1],inactive
same,outcome,KB-3-1,inactive
same,max response,NIH3T3 [2],-4.15%
same,outcome,HACAT [3],inactive
same,Potency,MCC-13,inactive
same,Potency,MCC-26,inactive
same,Potency,MKL-1,inactive
same,Potency,MKL-2,inactive
same,Potency,UISO,inactive
same,Potency,WaGa,inactive
CN1C[C@H]2c3ccccc3Oc3ccc(Cl)cc3[C@@H]2C1,max response,CRL-7250,-7.6% and -3.52%
same,Potency,HEK293,10.6 µM (active)
same,outcome,HaCat [1],inactive
same,max response,KB-3-1,-7.18%
same,max response,NIH3T3 [2],-1.33% and 3.58%
same,outcome,HACAT [3],inactive
same,Potency,MCC-13,inactive
same,Potency,MCC-26,inactive
same,Potency,MKL-1,inactive
same,Potency,MKL-2,inactive
same,Potency,UISO,inactive
same,Potency,WaGa,inactive
same,Potency,C33A,inactive
same,Potency,CAOV3,inactive
NC(N)=Nc1nc(CSCC/C(N)=N/S(N)(=O)=O)cs1,outcome,TAB109,inactive
same,Potency,TAB113,inactive
same,Potency,TAB165,inactive
same,Potency,W2,inactive
same,max response,CRL-7250,-7.89%
same,outcome,HEK293,inactive
same,outcome,HaCat [1],inactive
same,max response,KB-3-1,30.2%
same,outcome,NIH3T3 [2],inactive
same,outcome,HACAT [3],inactive
same,outcome,HEK293T,inactive
same,Potency,MCC-13,inactive
same,Potency,MCC-26,inactive
same,Potency,MKL-1,inactive
same,Potency,MKL-2,inactive
same,outcome,NIH3T3 [4],inactive
same,Potency,UISO,inactive
same,Potency,WaGa,inactive
same,Potency,C33A,inactive
same,Potency,CAOV3,inactive
O=c1ccn([C@@H]2O[C@H](CO)[C@H](O)[C@H]2O)c(=O)[nH]1,max response,CRL-7250,-5.18%
same,outcome,HEK293,inactive
same,outcome,HaCat [1],inactive
same,outcome,KB-3-1,inactive
same,max response,NIH3T3 [2],-5.13%
same,outcome,HACAT [3],inactive
same,outcome,HEK293T,inactive
same,Potency,MCC-13,inactive
same,Potency,MKL-1,inactive
same,Potency,MKL-2,inactive
same,Potency,UISO,inactive
same,Potency,WaGa,inactive
CCC(CC)[C@H](NC(C)=O)[C@@H]1[C@H](O)[C@@H](C(=O)O)C[C@@H]1N=C(N)N,max response,CRL-7250,2.58%
same,max response,HEK293,-9.34%
same,outcome,HaCat [1],inactive
same,max response,KB-3-1,7.98%
same,outcome,NIH3T3 [2],inactive
same,outcome,HACAT [3],inactive
same,Potency,MCC-13,inactive
same,Potency,MCC-26,inactive
same,Potency,MKL-1,inactive
same,Potency,MKL-2,inactive
same,outcome,NIH3T3 [4],inactive
same,Potency,UISO,inactive
same,Potency,WaGa,inactive
CC(=O)c1ccc(S(=O)(=O)NC(=O)NC2CCCCC2)cc1,Potency,TAB113,inactive
same,Potency,TAB165,inactive
same,Potency,W2,inactive
same,max response,CRL-7250,-4.5%
same,outcome,HEK293,inactive
same,outcome,HaCat [1],inactive
same,max response,KB-3-1,-6.14%
same,max response,NIH3T3 [2],-3.55%
same,outcome,HACAT [3],inactive
same,outcome,HEK293T,inactive
same,Potency,MCC-13,inactive
same,Potency,MCC-26,inactive
same,Potency,MKL-1,inactive
same,Potency,MKL-2,inactive
same,Potency,UISO,inactive
same,Potency,WaGa,inactive
same,Potency,C33A,inactive
same,Potency,CAOV3,inactive
COCCOc1nc(-c2ccc(Cl)c(Cl)c2)n(-c2ccc(NC(=O)CCl)cc2)n1,Potency,CRL-7250,6.62 µM (active)
same,Potency,HEK293,3.72 µM (active) and 4.61 µM (active)
same,outcome,HaCat [1],inactive
same,Potency,KB-3-1,18.7 µM (active)
same,Potency,NIH3T3 [2],4.11 µM (active)
same,outcome,HACAT [3],inactive
same,Potency,MCC-13,inactive
same,Potency,MCC-26,inactive
same,Potency,MKL-1,inactive
same,Potency,C33A,20 µM (active)
same,Potency,CAOV3,28.2 µM (active)
CC(=Cc1ccccc1)C=C1SC(=S)N(CC(=O)O)C1=O,max response,CRL-7250,-0.535%
same,max response,HEK293,-4.91%
same,outcome,HaCat [1],inactive
same,max response,KB-3-1,-2.93%
same,outcome,NIH3T3 [2],inactive
same,outcome,HACAT [3],inactive
same,Potency,MCC-13,inactive
same,Potency,MCC-26,inactive
same,Potency,MKL-1,inactive
same,Potency,MKL-2,inactive
same,outcome,NIH3T3 [4],inactive
same,Potency,UISO,inactive
same,Potency,WaGa,inactive
CC=C(C)C(=O)O[C@H]1C(C)=C[C@]23C(=O)[C@@H](C=C(CO)[C@@H](O)[C@]12O)[C@H]1[C@@H](C[C@H]3C)C1(C)C,max response,CRL-7250,2.46%
same,Potency,HEK293,26.4 µM (active)
same,outcome,HaCat [1],inactive
same,max response,KB-3-1,-20.1%
same,max response,NIH3T3 [2],-20.8%
same,outcome,HACAT [3],inactive
same,Potency,MCC-13,inactive
same,Potency,MCC-26,inactive
same,Potency,MKL-1,inactive
same,Potency,MKL-2,inactive
same,Potency,WaGa,inactive
CO[C@H]1C[C@@H]2CC[C@@H](C)[C@@](O)(O2)C(=O)C(=O)N2CCCC[C@@H]2C(=O)O[C@H]([C@@H](C)C[C@@H]2CC[C@H](O)[C@H](OC)C2)CC(=O)[C@H](C)C=C(C)[C@@H](O)[C@@H](OC)C(=O)[C@H](C)C[C@H](C)C=CC=CC=C1C,max response,CRL-7250,-19.3%
same,max response,HEK293,-97.2%
same,outcome,HaCat [1],inactive
same,max response,KB-3-1,-8.34%
same,outcome,NIH3T3 [2],inactive; activator
same,outcome,HACAT [3],inactive
same,Potency,MCC-13,inactive
same,Potency,MCC-26,inactive
same,outcome,NIH3T3 [4],inactive; activator
same,Potency,UISO,inactive
Nc1ncnc2c1ncn2[C@@H]1O[C@@H](CO)[C@H](O)[C@H]1O,outcome,CRL-7250,inactive
same,outcome,HEK293,inactive
same,outcome,HaCat [1],inactive
same,outcome,KB-3-1,inactive
same,max response,NIH3T3 [2],-24.9%
same,outcome,HACAT [3],inactive
same,outcome,HEK293T,inactive
same,Potency,MCC-13,inactive
same,Potency,MCC-26,inactive
same,Potency,MKL-1,inactive
same,Potency,MKL-2,inactive
same,Potency,UISO,inactive
same,Potency,WaGa,inactive
OC[C@@H](O)[C@H](O)[C@H](O)[C@@H](O)CO,max response,CRL-7250,3.59% and -3.14%
same,outcome,HEK293,inactive
same,outcome,HaCat [1],inactive
same,max response,KB-3-1,-5.61% and 12.2%
same,outcome,NIH3T3 [2],inactive
same,outcome,HACAT [3],inactive
same,outcome,HEK293T,inactive
same,Potency,MCC-13,inactive
same,Potency,MCC-26,inactive
same,Potency,MKL-1,inactive
same,Potency,MKL-2,inactive
same,outcome,NIH3T3 [4],inactive
same,Potency,UISO,inactive
same,Potency,WaGa,inactive
same,Potency,C33A,inactive
same,Potency,CAOV3,inactive
Clc1ccc(-c2nc3sccn3c2C=NOCc2ccc(Cl)c(Cl)c2)cc1,max response,CRL-7250,-8.97%
same,max response,HEK293,-1.21%
same,outcome,HaCat [1],inactive
same,max response,KB-3-1,-5.79%
same,max response,NIH3T3 [2],-1.3%
same,outcome,HACAT [3],inactive
same,Potency,MCC-13,inactive
same,Potency,MCC-26,inactive
same,Potency,MKL-1,inactive
same,Potency,MKL-2,inactive
same,Potency,UISO,inactive
same,Potency,WaGa,inactive
